Source: PubChem
In the library only some 18% were active in any assay of this set; here they are far more common.
Six1-Eya2 blk – blocks human Six1 binding to Eya2; Q15475+O00167; AlphaScreen GST-Six1/His-Eya2 binding, biochemical; stronger effect = lower value; activity change, % (no concentration beside the values); 360,000 compounds, 0.56% hits; AID 651725; in the data active = activity change below about -65%; inconclusive = mostly about -30% to -63%
Target sequence (O00167 whole entry, looked up): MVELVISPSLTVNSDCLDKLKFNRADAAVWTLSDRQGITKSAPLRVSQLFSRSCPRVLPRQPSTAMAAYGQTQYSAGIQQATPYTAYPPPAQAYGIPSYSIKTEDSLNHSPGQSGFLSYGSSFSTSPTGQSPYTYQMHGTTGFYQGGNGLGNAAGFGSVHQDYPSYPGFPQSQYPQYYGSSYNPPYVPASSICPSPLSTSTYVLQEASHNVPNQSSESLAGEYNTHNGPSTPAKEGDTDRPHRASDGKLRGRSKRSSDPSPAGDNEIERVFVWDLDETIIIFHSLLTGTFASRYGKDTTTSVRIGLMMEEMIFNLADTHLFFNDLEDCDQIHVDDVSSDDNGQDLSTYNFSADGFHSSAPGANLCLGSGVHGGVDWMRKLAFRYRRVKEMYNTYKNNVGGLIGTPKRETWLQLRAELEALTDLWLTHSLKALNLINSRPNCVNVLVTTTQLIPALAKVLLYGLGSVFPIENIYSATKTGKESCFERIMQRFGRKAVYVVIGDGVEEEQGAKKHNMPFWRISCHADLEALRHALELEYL
Target sequence (Q15475 whole entry, looked up): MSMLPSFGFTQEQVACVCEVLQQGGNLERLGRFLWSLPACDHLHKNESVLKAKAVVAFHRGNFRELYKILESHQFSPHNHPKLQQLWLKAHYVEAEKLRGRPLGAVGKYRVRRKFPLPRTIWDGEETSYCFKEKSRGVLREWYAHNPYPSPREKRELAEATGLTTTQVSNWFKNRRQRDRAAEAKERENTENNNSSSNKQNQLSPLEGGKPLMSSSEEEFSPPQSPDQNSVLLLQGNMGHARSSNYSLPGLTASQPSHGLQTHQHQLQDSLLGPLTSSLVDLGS
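Homogeneous AlphaScreen proximity assay pairing GST-Six1 with His-tagged Eya2 (added as 5X mix: 250 nM and 500 nM) in 50 mM Tris pH 8.0, 300 mM NaCl, 1 mM TCEP. Glutathione donor and nickel acceptor beads; 1 h, 37 °C, dark.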
IL1B secr inh – blocks inflammasome-driven IL-1 beta release; THP-1 LPS/ATP IL-1B secretion, AlphaLISA, 16 h; stronger effect = lower value; activity change, % at 57.5 µM; 360,000 compounds, 4.7% hits; AID 743279; in the data active = activity change below about -50%; inconclusive = mostly about -30% to -49%
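Secreted IL-1B measured by AlphaLISA bead assay after 16 h compound exposure of THP-1 cells; compounds (final up to 57.5 uM) added 1 h before LPS (250 ng/mL) and ATP (1.25 mM) stimulation; lower signal means less secretion.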
CtBP-E1A inh – blocks the CtBP interaction with E1A | AlphaScreen GST-E1A/His-CtBP binding, 1536-well; stronger effect = lower value | activity change, % (test concentration not listed) | 340,000 compounds, 0.49% hits | AID 651724; in the data active = activity change below about -65%; inconclusive = mostly about -30% to -63%
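Homogeneous bead-based format: GST-tagged E1A captured on glutathione donor beads, His-tagged CtBP on nickel acceptor beads; compounds precede bead addition by 2 h at 37 °C.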
TDP1 cell noCPT – qHTS for Inhibitors of human tyrosyl-DNA phosphodiesterase 1 (TDP1): qHTS in cells in absence of CPT; DT40 Tdp1-/- hTDP1 cells, no CPT, ATP luminescence, 48 h; Potency, µM (doses to about 46.2 µM), for inactives: top-dose activity change, negative = growth inhibition, actives largely listed as inhibitors; 420,000 compounds, 15% hits; note: potency is the fitted concentration of half-maximal effect; nearly all actives have a fitted effect of over 55% in size
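DT40 Tdp1-/-;hTDP1 cells, no CPT (DMSO vehicle only), 400 cells/well; compounds pin-transferred; ≥48 hr, 37 °C; CellTiter-Glo 30 min RT dark, luminescence read.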
TDP1 cell CPT – DT40-hTDP1 cell growth loss with CPT. chicken DT40 Tdp1-/-;hTDP1 cells + 20 nM CPT, ATP luminescence, 48 h. Potency, µM (doses to about 46.2 µM), without a hit: top-dose activity change, negative = growth inhibition, usual class: inhibitors. 420,000 compounds, 12% hits; note: potency is the fitted concentration of half-maximal effect; nearly all actives have a fitted effect of over 55% in size
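Chicken DT40 Tdp1-/- cells stably complemented with human TDP1 were seeded at 400 cells/well in medium containing 20 nM camptothecin, exposed to pin-transferred compounds, and grown at 37 °C for at least 48 hr. Viability was read as ATP luminescence.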
TDP1 inh – blocks human tyrosyl-DNA phosphodiesterase 1; recombinant TDP1, AlphaScreen DNA substrate cleavage; Potency, µM (series often up to 130 µM), for inactives: top-dose activity change, negative = inhibition, usual class: inhibitors; 350,000 compounds, 0.28% hits; note: potency is the fitted concentration of half-maximal effect; nearly all actives have a fitted effect of over 40% in size
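Here, a 5' biotin and 3' phosphotyrosine-FITC DNA oligonucleotide reports Tdp1 activity: intact substrate bridges AlphaScreen beads, while cleavage leaves a 3' phosphate and drops signal. All incubations at room temperature.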
The depositor's hits bear a star; ? = inconclusive; nt = not tested or not shown; [ ] = remark or other dose. Unless noted, calls come from the whole dose curve; as a rule, active = well fitted curve in the direction sought with a large enough effect; inconclusive = small, poorly fitted or top-dose-only effect, or another doubt; inactive = no such curve, though single readings can be large; an effect the other way counts as inactive or inconclusive. % is set by controls: 0 for no effect and ±100 for the full control effect.

SMILES	Six1-Eya2 blk	IL1B secr inh	CtBP-E1A inh	TDP1 cell noCPT	TDP1 cell CPT	TDP1 inh
COc1ccccc1N1CCN(C(=O)C2CCN(S(=O)(=O)c3ccc(Cl)cc3)CC2)CC1	-9.3	-18.4	-6.1	20.6µM*	?	4.9%
CSc1ccc(COC(=O)c2cc([N+](=O)[O-])ccc2N2CCOCC2)cc1	-23.9	-9.2	3.6	0.0259µM*	0.0411µM*	8.2%
COC(=O)C1CCN(C(=O)c2ccc(SC)cc2OC)CC1	3.5	-5.9	6.0	-3.6%	6.7%	4.0%
Oc1ccc(/C=C/c2nc(-c3ccccc3O)n(-c3ccccc3)n2)c(O)c1	nt	nt	nt	?	-70.4%	nt
CCOc1ccccc1NC(=O)COC(=O)CN1C(=O)NC(C)(C)C1=O	3.8	-6.9	12.6	0.6%	-16.0%	2.9%
O=C(c1ccc(Cl)c(Cl)c1)N1CCC(=O)N([C@H](COCc2ccc(Cl)cc2)Cc2ccccc2)CC1	0.9	-67.3*	-6.2	23.1µM*	?	nt
Cc1cccc(C(=O)Nc2nsc(N)n2)c1	-8.0	55.2	0.8	-1.2%	-18.7%	nt
O=[N+]([O-])c1cccc(OCCCN2CCC(Cc3ccccc3)CC2)c1	-25.4	-73.4*	-18.0	?	?	nt
NC(=O)C1CCCN(C(=O)Nc2cccc3ccccc23)C1 (stereo not given)	27.6	34.8	0.0	-22.6%	-16.7%	3.3%
COC(=O)NC(c1ccccc1)C1(C(=O)OC)C(=O)Cc2ccccc21 (stereo not given)	nt	nt	nt	nt	nt	5.6%
C=CC[C@@H](CC(=O)N[C@@H](CO)Cc1ccccc1)C(=O)N[C@H](COC(=O)[C@@H](CC=C)CC(=O)OC(C)(C)C)Cc1c[nH]c2ccccc12	-10.2	?	-5.7	3.66µM*	16.4µM*	2.3%
CCN1CCN(C(=O)/C=C/c2ccc(C(C)C)cc2)CC1	-2.0	-2.7	-8.7	-26.0%	-2.0%	nt
CC(C)NS(=O)(=O)c1ccc(OCC(=O)NCc2ccc3c(c2)OCO3)c(Cl)c1	1.0	-2.8	3.7	?	?	2.3%
CC(=O)Nc1cc(-c2cccc(C(=O)N(C)C)c2)cn2c(-c3ccccc3)cnc12	-8.9	-11.2	-5.4	?	?	nt
O=C(NCC(=O)N1CCC(Cc2ccccc2)CC1)c1ccccc1F	-1.4	?	-13.7	20.6µM*	?	nt
O=C(NCc1cccnc1)c1cc(C2CCCCN2C(=O)c2ccc3c(c2)CCO3)on1 (stereo not given)	5.3	-9.3	-8.5	-18.4%	?	nt
O=c1c2sc(-c3ccccc3)cc2nc2n1CCCCC2	-0.3	nt	-1.6	11.6µM*	-20.9%	-1.2%
CC12COC3(C(=O)Nc4ccc(Cl)cc4)CC1CCC32C (stereo not given)	2.3	22.6	18.8	?	?	2.6%
CCOc1ccccc1C1N=C(c2ccc(OC)cc2)CC(c2ccccc2O)N1 (stereo not given)	-3.1	-14.3	7.0	16.4µM*	20.6µM*	2.3%
Cc1ccc(-c2nc(C(=O)NC3CCCCCC3)no2)cc1	7.4	-5.6	2.4	18.4µM*	?	nt
COc1ccc(CNC(=O)CCCc2ccccc2)cc1	10.8	15.5	2.0	-17.8%	-4.8%	8.5%
CCCN(C(=O)Cn1c(C(F)(F)F)nc2ccccc21)C1CCS(=O)(=O)C1 (stereo not given)	-8.6	12.8	13.7	1.9%	-12.8%	-5.6%
CC(=O)c1ccc(NS(=O)(=O)c2cc3c(cc2C)N(C)CCO3)cc1	-4.2	38.2	-3.0	?	10.3µM*	5.1%
CC1/C(=N/O)CC(c2ccccc2)NC1c1ccccc1 (stereo not given)	-2.7	-4.0	0.0	?	?	0.0%
CC(C)COc1ccc(CC(=O)NO)cc1	nt	nt	nt	?	8.91µM*	nt
SMILES	Six1-Eya2 blk	IL1B secr inh	CtBP-E1A inh	TDP1 cell noCPT	TDP1 cell CPT	TDP1 inh
Cc1cc(=O)oc2cc(OCC(=O)Nc3ccc(F)cc3F)ccc12	-6.8	-12.0	-1.3	-10.9%	-14.3%	-16.6%
CCN(CC(=O)Nc1ccc(C(=O)OC)cc1)Cc1ccccc1	8.5	8.1	nt	-2.2%	-18.0%	-9.6%
CSc1nc(N)n2nc(C(C)(C)C)cc2n1	2.7	17.5	-2.4	-21.5%	20.4%	0.0%
CN(C)CCN(C(=O)/C=C/c1cccs1)c1nc2ccc(Br)cc2s1	0.8	23.1	nt	?	?	3.5%
Cc1nc2cc(-c3ccccc3)ccc2o1	3.5	-9.8	6.6	?	?	0.0%
CCOC(=O)c1c(-c2ccccc2)csc1NC(=O)/C(C#N)=C\c1ccc(O)c(OC)c1	-17.5	-7.6	-14.0	?	?	nt
CCC(=O)N1CCc2cc(Br)cc(S(=O)(=O)NCc3cccc(OC)c3)c21	nt	nt	nt	-23.6%	-0.9%	2.9%
Clc1ccc(-c2cnc3n2CCCCC3)cc1	-11.5	?	-7.1	9.2µM*	14.6µM*	5.0%
CC(C(=O)N1CCc2ccccc21)N1CCN(c2ccccn2)CC1 (stereo not given)	-4.8	0.0	33.6	-15.3%	-14.7%	-1.1%
COc1ccc(NC(=O)CN2C(=O)COc3ccc(S(=O)(=O)N4CCCCC4)cc32)cc1Cl	nt	nt	nt	14.6µM*	?	2.6%
COc1ccc(CCNC(=O)c2cc(S(=O)(=O)N3CCc4ccccc43)ccc2F)cc1OC	-6.3	-6.5	-5.2	6.51µM*	11.6µM*	nt
CCn1c(=N)n(CC(O)COc2cccc(C)c2)c2ccccc21 (stereo not given)	1.2	?	4.6	9.2µM*	14.6µM*	8.2%
COc1ccc(C=C(c2nc3ccccc3s2)c2nc3ccccc3s2)cc1O	-24.9	-97.8*	2.9	20.6µM*	?	14.1%
COc1cccc(-c2ccc3ncnc(NC4CCNCC4)c3c2)c1	nt	nt	nt	13µM*	?	9.7%[56.1 µM]
CC(C)(C)c1ccc(S(=O)(=O)NC(=O)C2(C)CCN2C(=O)Cc2cccs2)cc1 (stereo not given)	-6.1	-2.2	-6.5	0.2%	3.8%	nt
Cc1c(C(=O)NCCN(C)C)sc2nc3n(c(=O)c12)CCC3	nt	nt	nt	-0.8%	0.4%	6.5%
CCC1(CC)SCCNC1=O	1.6	4.7	11.6	-14.9%	-10.2%	nt
Clc1ccc2c(c1)NC(c1ccncc1)=NC(c1cccs1)=N2	nt	nt	nt	?	?	4.7%
O=C(Cn1nc2c(cc1=O)CCCC2)NCc1ccccc1Cl	nt	nt	nt	-10.6%	-1.8%	6.6%
CCCn1c(SCc2nc(-c3ccc(OC)cc3OC)no2)nnc1-c1ccc(Cl)cc1	nt	nt	nt	25.9µM*	20.6µM*	6.1%
CCOC(=O)[C@H]1[C@H]2COc3cc(OC)ccc3[C@@H]2N2C(=O)c3cc(F)ccc3NC(=O)[C@@]12C	-4.1	8.0	1.3	?	?	0.0%
CCN(C(=N)N=C(N)N)c1ccccc1	-1.9	0.6	nt	18.4µM*	?	2.7%
Cc1cc(C)nc(N2CCCC(C(=O)NCCc3ccc(F)cc3)C2)n1 (stereo not given)	3.2	-6.6	1.5	-2.6%	-7.0%	5.9%
CC(C)Oc1ccccc1OCCCOc1cccc2cccnc12	-3.3	?	11.0	20.6µM*	?	4.6%
CC1(C(=O)N2CCC(CC3CC(c4cccc(Br)c4)=NO3)(C(=O)NCC3CCCCC3)CC2)CC1 (stereo not given)	13.7	?	20.8	18.4µM*	18.4µM*	nt
